Measured values reported in PubChem BioAssay (NCI).
Compounds without any hit were thinned out: in the full panel of roughly 83,000, 20% have a hit.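 96-well plates, one dose, 48 hours. Percent growth reported; active if below 10.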

Assays:
Experiment in all cases: NCI-60 one-dose screen, 48 h (100 = growth as untreated, 0 = no growth, -100 = all killed)
Settings in all cases: 10 µM unless noted
T-47D breast = tested on: T-47D breast
BT-549 breast = tested on: BT-549 breast
MDA-MB-435 melanoma = tested on: MDA-MB-435 melanoma
SW-620 colon = tested on: SW-620 colon
MCF7 breast = tested on: MCF7 breast
HCT-116 colon = tested on: HCT-116 colon
HCC-2998 colon = tested on: HCC-2998 colon
KM12 colon = tested on: KM12 colon

Measured: growth

CN(C)CCOC(=O)Nc1ccc(Cc2ccc(NC(=O)OCCN(C)C)cc2)cc1
inactive: T-47D breast 105% [100 µM] | BT-549 breast 68.3% [100 µM] | MDA-MB-435 melanoma 76.4% [100 µM] | SW-620 colon 85.8% [100 µM] | MCF7 breast 44.9% [100 µM] | HCT-116 colon 36.5% [100 µM] | HCC-2998 colon 46.2% [100 µM] | KM12 colon 78.8% [100 µM]

S=c1nc2[nH]c3ccccc3c2n[nH]1
inactive: T-47D breast 88.2% | BT-549 breast 102% | MDA-MB-435 melanoma 107% | SW-620 colon 95% | MCF7 breast 92.2% | HCT-116 colon 96.4% | HCC-2998 colon 102% | KM12 colon 130%

C=C1C(=O)C2CCC1C2 (stereo unspecified)
inactive: T-47D breast 98.7% | BT-549 breast 93% | MDA-MB-435 melanoma 105% | SW-620 colon 101% | MCF7 breast 109% | HCT-116 colon 105% | HCC-2998 colon 97% | KM12 colon 96.5%

O=C(O)c1ccccc1Cc1ccc2c(c1)CCCC2
inactive: T-47D breast 113% | BT-549 breast 106% | MDA-MB-435 melanoma 115% | SW-620 colon 99.5% | MCF7 breast 91.7% | HCT-116 colon 104% | HCC-2998 colon 115% | KM12 colon 113%

CC(=O)c1cccc(O)c1
inactive: T-47D breast 103% | BT-549 breast 113% | MDA-MB-435 melanoma 107% | SW-620 colon 101% | MCF7 breast 94.3% | HCT-116 colon 99.9% | HCC-2998 colon 110% | KM12 colon 103%

Nc1ncnc(Nc2ccc(C(F)(F)F)cc2)n1
inactive: T-47D breast 96.8% | BT-549 breast 98.2% | MDA-MB-435 melanoma 99.9% | SW-620 colon 109% | MCF7 breast 96.6% | HCT-116 colon 95.3% | HCC-2998 colon 101% | KM12 colon 105%

Cc1cccnc1NC1OC(=O)c2ccccc21 (stereo unspecified)
inactive: T-47D breast 94.2% | BT-549 breast 97.6% | MDA-MB-435 melanoma 103% | SW-620 colon 106% | MCF7 breast 102% | HCT-116 colon 90.8% | HCC-2998 colon 106% | KM12 colon 105%

Cc1cc2c(C(C)C)c(O)c(O)c(C=Nc3ccccc3[N+](=O)[O-])c2c(O)c1-c1c(C)cc2c(C(C)C)c(O)c(O)c(C=Nc3ccccc3[N+](=O)[O-])c2c1O
inactive: T-47D breast 83.1% | BT-549 breast 94% | MDA-MB-435 melanoma 109% | SW-620 colon 96.3% | MCF7 breast 91.2% | HCT-116 colon 73.7% | HCC-2998 colon 79.5% | KM12 colon 47.7%

O=C(NCCc1ccccc1)/C(=C\c1ccc(Cl)cc1Cl)NC(=O)c1ccccc1
inactive: T-47D breast 98.1% | BT-549 breast 104% | MDA-MB-435 melanoma 96.6% | SW-620 colon 95.7% | MCF7 breast 91.9% | HCT-116 colon 99.7% | HCC-2998 colon 113% | KM12 colon 93.4%

O=C(O)c1cc(I)ccc1O
inactive: T-47D breast 112% | BT-549 breast 85.9% | MDA-MB-435 melanoma 100% | SW-620 colon 116% | MCF7 breast 95.7% | HCT-116 colon 111% | HCC-2998 colon 95.1% | KM12 colon 108%

NNC(=O)CCCCl
inactive: T-47D breast 100% | BT-549 breast 119% | MDA-MB-435 melanoma 108% | SW-620 colon 105% | MCF7 breast 98.4% | HCT-116 colon 108% | HCC-2998 colon 102% | KM12 colon 102%

C[n+]1cc2cc3c(cc2c2ccccc21)OCO3
inactive: T-47D breast 39.8% | BT-549 breast 20% | MDA-MB-435 melanoma 64.9% | SW-620 colon 56.5% | MCF7 breast 24.5% | HCT-116 colon 40.3% | HCC-2998 colon 54.7% | KM12 colon 12.9%

O=C1C=C(c2ccccc2)C(O)(c2ccccc2)C1 (stereo unspecified)
inactive: T-47D breast 90.6% | BT-549 breast 94.8% | MDA-MB-435 melanoma 97.4% | SW-620 colon 108% | MCF7 breast 98.2% | HCT-116 colon 98.4% | HCC-2998 colon 122% | KM12 colon 107%

CCOC(=O)c1c(C)[nH]c(C)c1C=O
inactive: T-47D breast 82% | BT-549 breast 95.8% | MDA-MB-435 melanoma 105% | SW-620 colon 97.9% | MCF7 breast 89.1% | HCT-116 colon 101% | HCC-2998 colon 92.9% | KM12 colon 104%

N#C/C(=C\NC(=S)N=Nc1c(O)[nH]c2ccccc12)c1nc2ccccc2s1
inactive: T-47D breast 71.6% | BT-549 breast 101% | MDA-MB-435 melanoma 108% | SW-620 colon 93% | MCF7 breast 76% | HCT-116 colon 92.3% | HCC-2998 colon 113% | KM12 colon 102%

CC(C)(C)CC1(C)NC(=O)NC1=O (stereo unspecified)
inactive: T-47D breast 108% | BT-549 breast 119% | MDA-MB-435 melanoma 114% | SW-620 colon 103% | MCF7 breast 100% | HCT-116 colon 101% | HCC-2998 colon 113% | KM12 colon 106%

O=C(O)c1c[nH]c2ccccc2c1=O
inactive: T-47D breast 89.5% | BT-549 breast 101% | MDA-MB-435 melanoma 107% | SW-620 colon 108% | MCF7 breast 93.9% | HCT-116 colon 95% | HCC-2998 colon 102% | KM12 colon 100%
